Test results as given in PubChem BioAssay (NCATS).
Inconclusive results are not listed. Values without a mark were called inactive. Calls come from the whole dose curve; as a rule, active = well fitted activation curve with a large enough effect; inconclusive = small, poorly fitted or top-dose-only effect; inactive = flat fitted curve, though single readings scatter. Where a SMILES comes first, the peptide text is derived from it. [ ]: non-standard residue; d: D form. pGlu = O=C1CC[C@@H](C(=O)O)N1; Thz = O=C(O)[C@@H]1CSCN1

Test: Primary redox qHTS assay for identification of artifact compounds. (AID 1845223)
Conditions: Amplex Red/HRP redox cycling with DTT, fluorescence; series mostly up to 53.8 µM; redox activity (% of DA3003): at the top concentration
Excerpt: PI: Alexander Tropsha Ph.D.
UNC Eshelman School of Pharmacy
University of North Carolina, Chapel Hill, North Carolina
Hits from high-throughput screening (HTS) of chemical libraries are often false positives due to their interference with the assay detection technology. In response to this problem, we generated the largest publicly available library of chemical liabilities and developed a free webtool to predict HTS artifacts, both of which are described herein. More specifically, we generated, curated, and integrated HTS datasets for thiol reactivity, redox activity, and luciferase (firefly and nano) activity. Using these curated datasets, we developed and validated several Quantitative Structure-Interference Relationship (QSIR) models to predict nuisance behavior. […] These models were employed for virtual profiling of the National Center for Advancing Translational Science's (NCATS) in-house library, and 256 compounds for each assay were selected for the experimental validation of nuisance behavior. The BA for these external predictions ranged from 58 to 78% for compounds within the applicability domains of the models. […] The models developed in this study, along with aggregation models previously developed by our group (SCAM Detective) were implemented in "Liability Predictor," an online tool which may be used as part of chemical library design or for triaging HTS hits. Both the models and the curated datasets are publicly available at https://liability.mml.unc.edu/.
SEQUENCE No. (e.g., 1, 2, 3, etc.); […] (e.g., Cells, Incubation, Reagent, etc.); VALUE; DESCRIPTION.
1; Reagent; 3 uL; Amplex Red and HRP mixture.
2; Compounds and control; 16 nL; Kalypsis pin tool (Wako USA) equipped with a 1536-well pin head. […]
6; Detection; Fluorescence, ViewLux microplate reader, 525 nm excitation, 598 nm emission.
NOTES (numbers refer to Sequence numbers above)
1. 3 uL of a mixture containing Amplex Red (25 uM final concentration) and horseradish peroxidase (HRP; 250 mU/mL final concentration) in assay buffer (HBSS) was dispensed into all wells of a 1536-well assay plate (solid-bottom black plate; Greiner Bio One, Monroe, NC).
2. A Wako Pin-tool (Wako Automation, Richmond, VA) was used to transfer 16 nL of compounds (consisting of 7-plates in qHTS format, final concentration range 18.3 nM to 114 uM) or control DA3003 (final concentration range 1.22 nM to 40 uM).
3. 15 min. incubation at room temperature protected from light.
4. 1 uL of DTT (prepared fresh; final concentration 250 uM) was dispensed for a final assay volume of 4 uL.
5. Plates were centrifuged (121xg, 15 seconds) and incubated for 30 minutes at room temperature protected from light.
6. Samples were read for fluorescence (Ex/Em = 525(20)/598(25) nm) on a ViewLux CCD imager (PerkinElmer). Data were normalized to DMSO (0% activity) and DA3003 (10 uM final concentration; 100% activity) and the resulting percent inhibition data were fitted to a 4-parameter Hill equation using NCATS in-house software.

Point of comparison: `C/C(=N\O)c1ccc(OCC(=O)N2CCCCC2)cc1`, “redox activity (% of DA3003)” value -2.9%. Against it:
- C[C@H](O)[C@H](O)[C@H]1CNc2nc(N)[nH]c(=O)c2N1 — higher, 1.73%
- CN1[C@@H]2CC[C@H]1CC(OC(=O)C(CO)c1ccccc1)C2 (stereo not given in full) — lower, -4.39%
- CCN(CC)CCCCNc1ncc2cc(-c3c(Cl)cccc3Cl)c(NC(=O)NC(C)(C)C)nc2n1 — higher, 8.42%
- COc1cc(/C=C/C(=O)N2CCN(CC(=O)N3CCCC3)CC2)cc(OC)c1OC — higher, 13.4%
- CC(=O)c1ccc(OCC(=O)N2CCCCC2)cc1 — lower, -3.24%
- CCNc1nc2c(ncn2[C@H]2C[C@H](O)[C@@H](CO)O2)c(=O)[nH]1 — lower, -3.98%
- O=[N+]([O-])c1ccc(CNc2nc(NCc3cccc(C(F)(F)F)c3)nc3nc[nH]c23)cc1 — higher, -2.35%
- CCNC(=O)[C@H]1O[C@@H](n2cnc3c(N)nc(NCCc4ccc(CCC(=O)O)cc4)nc32)[C@H](O)[C@@H]1O — lower, -7.72%
- CC(C(=O)O)c1ccc2c(c1)[nH]c1ccc(Cl)cc12 (stereo not given) — lower, -5.87%
- CC1(C)S[C@@H]2[C@H](NC(=O)[C@H](N)c3ccc(O)cc3)C(=O)N2[C@H]1C(=O)O — higher, 8.87%
- COc1cc(CNC(=O)CCCC/C=C/C(C)C)ccc1O — higher, 3.97%
- CC(=O)O[C@H]1C[C@@]2(C)[C@@H](C[C@@H](O)[C@H]3[C@@]4(C)CC[C@@H](O)[C@@H](C)[C@@H]4CC[C@@]32C)/C1=C(\CCC=C(C)C)C(=O)O — higher, 6.83%
- O=C(Nc1ccc2[nH]ncc2c1)C1CCC1 — higher, -1.06%
- NS(=O)(=O)c1ccc(-n2nc(C(F)(F)F)cc2-c2ccc(Cl)cc2)cc1 — higher, -0.683%
- COC(=O)C1=C(C)NC(C)=C(C(=O)OC)C1c1cccc(NC(=O)NCCCN2CCC(c3cccc(OC)c3)CC2)c1 — higher, 7.33%
- O=C(O)[C@H](CC(=O)N1C[C@H]2CCCC[C@H]2C1)Cc1ccccc1 — higher, 0.535%
- Fc1ccc2[nH]c(CN3CCN(c4ccccn4)CC3)cc2c1 — higher, 12.7%
- CS(=O)(=O)c1ccc(-n2nc(C(F)(F)F)cc2-c2ccc(F)cc2)cc1 — higher, 7.59%
- O=C(Nc1ccc2c(c1)CCN(Cc1ncn[nH]1)C2)c1ccccc1-c1ccc(C(F)(F)F)cc1 — higher, 16.7%
- Cc1ccc2c(n1)Oc1ccc(C(C)C(=O)OCC(=O)N(C)C)cc1C2 (stereo not given) — higher, 9.18%
- COc1ccc(/C=C/C(=O)Nc2ccccc2C(=O)O)cc1OC — higher, 0.921%
- CCCCN(CC)c1nc(C)nc2c1c(C)cn2-c1c(C)cc(C)cc1C — higher, 16.7%
- O=C1CC[C@@H](C(=O)N2CSC[C@H]2C(=O)O)N1 ([pGlu]-[Thz]-OH) — lower, -4.76%
- CC(=O)SCC(CC(=O)c1ccc(C)cc1)C(=O)O (stereo not given) — higher, -1.64%
- CN1[C@@H]2CC[C@H]1CC(OC(c1ccccc1)c1ccccc1)C2 (stereo not given in full) — higher, -0.389%
- CC1(C)[C@@H](O)CC[C@]2(C)[C@H]3C(=O)C=C4[C@@H]5C[C@@](C)(C(=O)O)CC[C@]5(C)CC[C@@]4(C)[C@]3(C)CC[C@@H]12 — higher, 4.36%

Point of comparison: `CC1(C)[C@@H](O[C@H]2O[C@H](C(=O)O)[C@@H](O)[C@H](O)[C@H]2O[C@@H]2O[C@H](C(=O)O)[C@@H](O)[C@H](O)[C@H]2O)CC[C@]2(C)[C@H]3C(=O)C=C4[C@@H]5C[C@@](C)(C(=O)O)CC[C@]5(C)CC[C@@]4(C)[C@]3(C)CC[C@@H]12`, “redox activity (% of DA3003)” value 17.8% [at 25.6 µM]. Against it:
- O=C(O)CC1CC(c2ccccc2)=NO1 (stereo not given) — lower, -3.16% [at 25.6 µM]

Work on `O=C(O)Cc1cccc(-c2cc(CCCCCCc3ccc(O[C@H]4O[C@H](CO)[C@@H](O)[C@H](O)[C@@H]4O)c(-c4cccc(CC(=O)O)c4)c3)ccc2O[C@H]2O[C@H](CO)[C@@H](O)[C@H](O)[C@@H]2O)c1` yielded a redox activity (% of DA3003) of 1.45% [at 0.461 µM].
